The whole screen tested about 290,000 compounds, of which about 2,200 (0.76%) were called active. Only a selection was taken, and actives are over-represented in it overall. Unmarked numbers belong to inactive results. Cut-off read from the data, not from the text of the source: active = inhibition above about 30%; inconclusive = no clear call, values can overlap the other calls; inactive = below that.
target: Protein RecA (Mycobacterium tuberculosis (strain ATCC 25618 / H37Rv)) (UniProt P9WHJ3); assay: Mtb RecA intein splicing inhibitors, primary screen, biochemical, fluorescence, HTS (AID 2221); details: cell-free RecA intein splicing, hits give high values, concentration not given here;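 note: 0% = vehicle wells and 100% = reference inhibitor control wells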
Sequence (P9WHJ3 whole entry, looked up): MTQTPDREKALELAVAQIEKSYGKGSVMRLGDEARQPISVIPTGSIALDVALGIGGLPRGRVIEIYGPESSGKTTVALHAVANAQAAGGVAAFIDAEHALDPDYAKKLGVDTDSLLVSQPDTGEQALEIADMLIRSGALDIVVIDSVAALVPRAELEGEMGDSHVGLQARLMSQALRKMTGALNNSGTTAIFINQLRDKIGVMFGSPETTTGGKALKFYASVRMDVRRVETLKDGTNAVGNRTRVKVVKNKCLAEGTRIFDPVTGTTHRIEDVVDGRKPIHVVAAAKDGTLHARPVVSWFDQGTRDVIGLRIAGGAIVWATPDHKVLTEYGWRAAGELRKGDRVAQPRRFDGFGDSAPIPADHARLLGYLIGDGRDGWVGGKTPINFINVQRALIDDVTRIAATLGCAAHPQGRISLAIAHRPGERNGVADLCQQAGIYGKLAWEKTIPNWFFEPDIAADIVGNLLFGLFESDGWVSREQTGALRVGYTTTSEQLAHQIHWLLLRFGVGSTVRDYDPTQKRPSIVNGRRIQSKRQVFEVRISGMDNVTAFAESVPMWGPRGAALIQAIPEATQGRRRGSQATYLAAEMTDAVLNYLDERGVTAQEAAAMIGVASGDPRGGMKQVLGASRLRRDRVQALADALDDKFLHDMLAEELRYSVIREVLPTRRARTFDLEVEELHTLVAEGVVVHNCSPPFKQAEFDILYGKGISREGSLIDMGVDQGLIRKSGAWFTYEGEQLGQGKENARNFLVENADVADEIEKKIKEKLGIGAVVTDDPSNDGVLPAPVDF

Compared with `NNC(=O)C1CC(O)CN1S(=O)(=O)c1ccc(Cl)cc1` (configuration not stated), `O=C(Nc1ncccc1O)c1ccc(S(=O)(=O)N2CCCCCC2)cc1` is lower in inhibition: 0.0391% for the first, -0.935% for the second.

First: COc1cccc(CN(C)C(=O)CC23CC4CC(CC(C4)C2)C3)c1OC
Second: COC(=O)C1=C(C)OC(N)=C(C#N)C1c1cc(OC)ccc1OC (configuration not stated)
The inhibition of the first is higher: 9.37% for the first, -1.82% for the second.

Compared with `O=C(NCCc1ccccc1)Oc1ccc(Cl)cc1`, `C[n+]1ccc(C(=O)NCc2ccccc2)cc1` is lower in inhibition: 6.61% for the first, 1.21% for the second.

Going from `COc1cccc(CNC(=O)C2CCCN(c3ncnc4c3nc3n4CCCCC3)C2)c1` (configuration not stated) to `COc1cccc(NC(=O)c2ccc3c(SCC(=O)O)c4c(nc3c2)CCCC4)c1`, the inhibition rises from 3.28% to 16.6%.

Compared with `CC(=O)c1ccc(NC(=O)c2ccc3c(Cl)c4c(nc3c2)CCCC4)cc1`, `O=C(Nc1ccccc1)c1ccc(NC(=O)c2cccs2)cc1` is lower in inhibition: -0.115% for the first, -3.07% for the second.

Compared with `CC(C)CC(=O)Nc1nnc(S(=O)(=O)N(C)c2ccc(Cl)cc2)s1`, `CCn1nnnc1SCC(=O)Nc1ccc(N(C)C)cc1` is lower in inhibition: -1.1% for the first, -2.84% for the second.

Going from `O=C(C1CCCN(S(=O)(=O)c2ccc([N+](=O)[O-])cc2)C1)N1CCCCC1` (configuration not stated) to `CC1(C)CC(=O)C(N=Nc2ccc(S(=O)(=O)N3CCCCCC3)cc2)=C(O)C1`, the inhibition rises from -2.27% to -0.925%.

First: O=c1oc2ccccc2c(NC2CCCCC2)c1NS(=O)(=O)c1ccc(Cl)cc1
Second: COc1ccc(NC(=O)c2cnc(NS(=O)(=O)c3ccccc3)nc2)cc1
The inhibition of the first is lower: -0.796% for the first, 0.334% for the second.

Compared with `COC(=O)c1cn(C(=O)c2ccc(Cl)cc2)c2ccccc12`, `CC(OC(=O)c1ccccc1OCc1ccc(Cl)cc1)C(N)=O` (configuration not stated) is lower in inhibition: -1.64% for the first, -4.29% for the second.

First: COC(=O)c1ccc(-n2cnc3ccccc32)nc1
Second: Cc1ccccc1Cn1c(=O)[nH]c2ccccc21
The inhibition of the first is lower: -0.81% for the first, 3.55% for the second.

Going from `COC(=O)c1nc(NC(=O)c2ccc(Cl)cc2)n[nH]1` to `COC(=O)c1nc(NC(=O)c2ccc(F)cc2)n[nH]1`, the inhibition rises from -2.52% to 22.9%.

Compared with `CC(=O)N1CC(=O)N(CC(=O)Nc2ccc(Br)cc2)C1=S`, `Cc1n[nH]c(C)c1S(=O)(=O)N1CCCC(C(=O)Nc2ccc(Br)cc2)C1` (configuration not stated) is lower in inhibition: -3.4% for the first, -13.2% for the second.

First: O=C(Oc1cccc(O)c1)C1CCCCC1
Second: Cc1cc(C=O)c(C)n1-c1ccc(NC2CCCCC2)c([N+](=O)[O-])c1
The inhibition of the first is lower: -20.9% for the first, 15.3% for the second.

First: COC(=O)C1=C(C(=O)OC)C(c2cc([N+](=O)[O-])ccc2O)c2sc(=O)[nH]c2S1 (configuration not stated)
Second: COc1cc(OC)c(S(=O)(=O)Nc2ccccc2C(=O)O)cc1S(=O)(=O)Nc1ccccc1C(=O)O
The inhibition of the first is lower: -7.2% for the first, -1.6% for the second.

First: CCOC(=O)c1c(C)[nH]c(C)c1S(=O)(=O)N(C)CC(=O)Nc1ccccc1C
Second: CCOC(=O)c1c(C)nc(-c2ccccc2)nc1NC(=O)C(C)C
The inhibition of the first is lower: -2.47% for the first, -0.631% for the second.

Compared with `O=C(O)c1cccc(N2C(=O)Nc3ccccc3N2O)c1`, `CC(=O)C1C(c2cccc(Oc3ccccc3)c2)NC(=O)NC1(O)C(F)(F)F` (configuration not stated) is higher in inhibition: -5.4% for the first, -2.89% for the second.

Going from `O=C(c1cccc(N2CCCC2=O)c1)N1CCOCC1` to `Cc1ccc(-c2noc(C3CCCN(C(=O)c4cccc(Cl)c4)C3)n2)o1` (configuration not stated), the inhibition falls from 2.18% to 1.61%.

Compared with `N=C1/C(=C/c2cccn2-c2cccc([N+](=O)[O-])c2)C(=O)N=C2SC=CN12`, `CC1=NN(c2ccc(Cl)c(C(=O)O)c2)C(=O)/C1=C/c1ccc(-c2ccccc2[N+](=O)[O-])o1` is higher in inhibition: -0.963% for the first, 7.48% for the second.

Compared with `O=c1[nH]n2c(-c3ccccc3)nc(O)c2c2ccccc12`, `Cc1nn(Cc2ccccc2)c(C)c1NS(=O)(=O)c1ccccc1` is higher in inhibition: -1.37% for the first, 1.17% for the second.

Going from `CN(C(=O)CSc1nnc(N)s1)c1c(N)n(Cc2ccccc2)c(=O)[nH]c1=O` to `Cc1ccc(N(Cc2cc3ccccc3[nH]c2=O)C(=O)c2cccs2)cc1`, the inhibition rises from -0.327% to 0.4%.

Going from `CC(C)(C)C(=O)N1CCC[C@@]1(CO)C(=O)O` to `CCOC(=O)N1CCC(NC(=O)CCc2ccccc2)CC1`, the inhibition falls from -0.553% to -0.782%.

Going from `CCc1ccc2nc(Nc3ncc(C(C)=O)c(C)n3)nc(C)c2c1` to `CC(=O)N(Cc1cc(=O)[nH]c2ccccc12)c1ccc(C)cc1C`, the inhibition rises from 1.55% to 2.74%.

Going from `Brc1ccc(-c2n(-c3ccccn3)c3ccccc3[n+]2-c2ccccn2)cc1` to `O=S(=O)(Nc1ccccn1)c1ccc(Oc2ccccc2)cc1`, the inhibition falls from 6.87% to -0.988%.

Going from `Cc1[nH]c2ccccc2c1C(=O)CN1CCCC(C)C1` (configuration not stated) to `CCOC(=O)N1CCC(NC(=O)COc2cc(=O)n(C)c3ccccc23)CC1`, the inhibition falls from -2.48% to -3.15%.

First: O=C(Cc1c[nH]c2ccccc12)OCCOC(=O)Cc1c[nH]c2ccccc12
Second: COc1ccccc1CC(=O)NCCc1c[nH]c2ccccc12
The inhibition of the first is lower: 1.52% for the first, 3.54% for the second.

First: O=C(O)C1CCCN(CCC=C(c2ccccc2)c2ccccc2)C1 (configuration not stated)
Second: NC(=O)C1CCN(C(=O)c2ccc(-c3ccccc3)cc2)CC1
The inhibition of the first is higher: -1.43% for the first, -3.02% for the second.

Compared with `O=S(=O)(Nc1n[nH]c(C(F)(F)F)n1)c1ccccc1`, `Cc1ccc(-c2nc(SCC(=O)Nc3ccccc3OC(F)F)c3c(C)c(C(=O)O)sc3n2)cc1` is higher in inhibition: -1.49% for the first, 2.99% for the second.

First: Cc1cc(C)c2c3c(sc2n1)C(c1ccccc1)C(C#N)=C(N)O3 (configuration not stated)
Second: Cn1c2c(c(=O)n(C)c1=O)C(c1cccc(F)c1)C(C#N)=C(N)O2 (configuration not stated)
The inhibition of the first is lower: -1.99% for the first, -1.55% for the second.

First: C=CCOC(=O)C1=C(C)OC(N)=C(C#N)C1c1ccc(F)cc1 (configuration not stated)
Second: COc1ccc(C2C(C#N)=C(N)Oc3cc(N)ccc32)cc1OC (configuration not stated)
The inhibition of the first is higher: 5.83% for the first, -13.5% for the second.

Going from `CC1CC(C)(C)CC2(C1)NC(=O)N(CC(=O)Nc1nccs1)C2=O` (configuration not stated) to `CCN1C(=O)[C@@H]2[C@@H](c3ccc(-c4ccccc4)cc3)N3CCCC[C@@]3(C(=O)OC)[C@@H]2C1=O`, the inhibition rises from -1.2% to 2.14%.

Compared with `CCN1CCC2(CC1)N=C(c1ccc(F)cc1)C(=S)N2C(=O)c1ccc(C)cc1`, `Cc1ccc(CC2C(=O)N(c3ccc(F)cc3)C(=O)C2C)cc1` (configuration not stated) is lower in inhibition: 1.27% for the first, -0.367% for the second.

Compared with `COc1ccc(-c2ccc(CCC(=O)O)n2NC(=O)c2ccc(C(C)(C)C)cc2)cc1`, `COc1ccc(OC)c(/C(C)=N\NC(=O)c2cc3cc(Cl)ccc3n2C)c1` is higher in inhibition: 3.63% for the first, 9.04% for the second.

Compared with `COc1cc(/C(=C/c2ccccc2)c2ccccc2)c2c(c1)oc1ccccc12`, `Cc1ccc(-c2nnc(Nc3ccc(C(=O)N(C)C)cc3)c3ccccc23)cc1S(N)(=O)=O` is lower in inhibition: -0.274% for the first, -0.54% for the second.

Compared with `O=C1C=CC(=O)N1c1ccc(N2CCCCC2)cc1`, `O=C1C(=O)N(CC2COc3ccccc3O2)c2ccccc21` (configuration not stated) is higher in inhibition: 3.11% for the first, 6.05% for the second.

Compared with `COc1ccc(NC2=CC(=S)NC(C)(C)C2)cc1`, `Cc1ccccc1C(=O)N1CCC(C(=O)Nc2ccc(S(=O)(=O)N(C)C(C)C)cc2)CC1` is lower in inhibition: 1.09% for the first, 0.242% for the second.

First: Cc1cc(NC(=O)CCC2COc3ccccc3O2)no1 (configuration not stated)
Second: Cc1cccc(C)c1NC(=S)N(Cc1cccnc1)Cc1ccccc1Cl
The inhibition of the first is lower: 2.09% for the first, 2.64% for the second.

Compared with `CCCOc1ccc(/C=N/NC(=O)C2CC2)c(OCCC)c1`, `O=C(COc1coc(CN2CCN(c3ccccc3F)CC2)cc1=O)N1CCc2ccccc21` is lower in inhibition: -1.61% for the first, -2.58% for the second.

For `Cc1ccc(Nc2nc(CSc3nnc(-c4ccncc4)n3-c3ccccc3C)cs2)cc1`, the inhibition was 16.7%.

With `O=C(O)CSc1c2c(nc3cc(C(=O)Nc4cccc(C(F)(F)F)c4)ccc13)CCCC2` the inhibition was 45.1% (active).
With `O=C(c1ccc(Cl)cc1)n1cnc2ccccc21` the inhibition was 48.8% (active).
With `Oc1c(Cl)cc(Cl)c(Cl)c1Cc1c(O)c(Cl)cc(Cl)c1Cl` the inhibition was 43.2% (active).
`COC(=O)c1nc(NC(=O)c2ccc(C(C)(C)C)cc2)n[nH]1` was tested, and the inhibition was 32.8% (active).
With `CCOC(=O)c1c(C)[nH]c2c1-c1ccccc1C(=O)C2=O` the inhibition was 97.6% (active).
For `NC1=NN(c2cccc(C(=O)O)c2)C(=O)C1`, the inhibition was 83.8% (active).
`O=c1[nH]c2ccccc2n2c(-c3ccccc3)nnc12` was tested, and the inhibition was 33.2% (active).
With `Cc1ccc(N(Cc2cc(=O)[nH]c3ccccc23)C(=O)CCl)cc1` the inhibition was 69.5% (active).
With `O=S(=O)(O)Oc1c[nH]c2ccccc12` the inhibition was 75% (active).
With `O=C(Nc1n[nH]c(C(F)(F)F)n1)c1cccs1` the inhibition was 51.9% (active).
With `COc1ccccc1C1C(C#N)=C(N)Oc2c1c(-c1ccccc1)nn2-c1ccccc1` (configuration not stated) the inhibition was 35.8% (active).
With `Cc1nn(-c2ccccc2)c2c1C(c1ccc(F)cc1)C(C#N)=C(N)O2` (configuration not stated) the inhibition was 43.3% (active).
With `Cc1nn(Cc2ccccc2)c2c1C(c1ccccc1)C(C#N)=C(N)O2` (configuration not stated) the inhibition was 66.3% (active).
For `O=C1NC(c2ccc(-c3ccccc3[N+](=O)[O-])o2)C(C(=O)c2ccc(Cl)cc2)C(O)(C(F)(F)F)N1` (configuration not stated), the inhibition was 45% (active).
`Cc1cc(C(=O)CCl)c(C)n1CC1COc2ccccc2O1` (configuration not stated) was tested, and the inhibition was 40.6% (active).
For `COc1ccc(S(=O)(=O)/N=C2\C=C(NS(=O)(=O)c3ccccc3)C(=O)c3ccccc32)cc1`, the inhibition was 36.2% (active).
With `CCOC(=O)N1CCC(c2cc(=O)n(-c3ccccc3)[nH]2)CC1` the inhibition was 95.5% (active).
